According to PubChem BioAssay (NCATS):
Records with an inconclusive call do not appear. Where a call stands in place of a potency, no number is given. The source made the active and inactive calls. Calls come from the whole dose curve; as a rule, active = well fitted inhibition curve with a large enough effect; inconclusive = small, poorly fitted or top-dose-only effect; inactive = flat fitted curve, though single readings scatter. Where a SMILES comes first, the peptide text is derived from it. [ ]: non-standard residue; d: D form. dPhe(4-Cl) = N[C@H](Cc1ccc(Cl)cc1)C(=O)O; d2Nal = N[C@H](Cc1ccc2ccccc2c1)C(=O)O; dCit = NC(=O)NCCC[C@@H](N)C(=O)O; d3Pal = N[C@H](Cc1cccnc1)C(=O)O

test: P-glycoprotein substrates identified in KB-8-5-11 adenocarcinoma cell line, qHTS therapeutic library screen (AID 1346987); conditions: KB-8-5-11 (P-gp overexpressing) viability, CellTiter-Glo, 72 h; series mostly up to 44.5 µM; note: nearly all actives have a fitted effect of over 65% in size
Summary of the method: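 Luminescence from CellTiter-Glo, read 5 min after addition, quantified survival of KB-8-5-11 (P-gp-overexpressing) cells exposed to compounds for 72 h. AC50 was derived from concentration-response curves.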
Potency is the fitted concentration of half-maximal effect.

SMILES	Potency	activity change, negative = cytotoxicity
Cc1noc(-c2ccc(-c3ccc(CC(=O)O)cc3)cc2)c1NC(=O)O[C@H](C)c1ccccc1	inactive	
CC1=C(C)C(=O)OC(C(C)C2CCC3C4CC=C5CC(OC6OC(COC7OC(CO)C(O)C(O)C7O)C(O)C(O)C6O)CC(O)C5(C)C4CCC23C)C1 (stereo unspecified)	inactive	
CO[C@H]1/C=C/C=C/C=C/C[C@H](OC(=O)[C@@H](C)NC(=O)C2CCCCC2)[C@H](C)[C@@H](O)/C(C)=C/CCc2cc(O)cc(c2)NC(=O)C1	inactive	
C[C@@H]1O[C@@H](O[C@H]2[C@H](OC(=O)[C@]34CCC(C)(C)C[C@H]3C3=CCC5[C@@]6(C)C[C@H](O)[C@H](O[C@@H]7O[C@H](CO)[C@@H](O)[C@H](O)[C@H]7O)[C@@](C)(CO)C6[C@H](O)C[C@@]5(C)[C@]3(C)C[C@H]4O)OC[C@H](O)[C@@H]2O)[C@H](O)[C@H](O)[C@H]1O[C@@H]1OC[C@@H](O)[C@H](O[C@H]2OC[C@](O)(CO)[C@H]2O)[C@H]1O (stereo partly specified)		4.28% [at 9.29 µM] (inactive)
Cc1[nH]c2ccccc2c1CCNC(=O)c1ccccc1F	inactive	
CCC(C)/C=C(C)/C=C/c1cc2c(cn1)C(=O)C(C)(OC(C)=O)C(O)=C2Cl (stereo unspecified)	inactive	
C/C(=C/CO)CC[C@@H]1[C@@](C)(O)CCC2C(C)(C)CCC[C@]21C (stereo partly specified)	inactive	
CC(=O)N[C@H](Cc1ccc2ccccc2c1)C(=O)N[C@H](Cc1ccc(Cl)cc1)C(=O)N[C@H](Cc1cccnc1)C(=O)N[C@@H](CO)C(=O)N[C@@H](Cc1ccc(O)cc1)C(=O)N[C@H](CCCNC(N)=O)C(=O)N[C@@H](CC(C)C)C(=O)N[C@@H](CCCN=C(N)N)C(=O)N1CCC[C@H]1C(=O)N[C@H](C)C(N)=O (Ac-[d2Nal][dPhe(4-Cl)][d3Pal]SY[dCit]LRP[dA]-NH2)	inactive	
C=CC(=O)Nc1cc(Nc2ncc(Cl)c(-c3c[nH]c4ccccc34)n2)c(OC)cc1N(C)CCN(C)C	5.17 µM (active)	
C[C@@H]1[C@H]2[C@H](O[C@@H]3O[C@H](CO)[C@@H](O)[C@H](O)[C@H]3O)OC=C(C(=O)O)[C@H]2C[C@@H]1O	inactive	
CS(=O)(=O)N(CC(=O)NCC1CC1)c1cc(C(F)(F)F)ccc1Cl	inactive	
C/C=C1\[C@H](O[C@@H]2O[C@H](CO)[C@@H](O)[C@H](O)[C@H]2O)OC=C(C(=O)OC)[C@H]1CC(=O)OC[C@H]1O[C@@H](OCCc2ccc(O)cc2)[C@H](O)[C@@H](O)[C@@H]1O	inactive	
COC(=O)/C=C/C12COC(C)(C)C1C(O)C(OC(C)=O)C1(C)C2CCC2(C)C(c3ccoc3)OC(=O)C3OC321 (stereo unspecified)	inactive	
C=C1C(O)C[C@@H]2C(C(=O)O)=CO[C@@H](O[C@@H]3O[C@H](CO)[C@@H](O)[C@H](O)[C@H]3OC(=O)c3ccc(O)cc3)[C@H]12 (stereo partly specified)	inactive	
CC(Cc1cc2c(c(C(N)=O)c1)N(CCCO)CC2)NCCOc1ccccc1OCC(F)(F)F (stereo unspecified)	inactive	
Cc1[nH]nc(C(F)(F)F)c1Cc1sc2c(c1C(=O)N1C[C@](C)(O)CO1)c(=O)n(C)c(=O)n2C(C)C	inactive	
Cn1cc(-c2ccc3nnc(Sc4ccc5nn(C)cc5c4)n3n2)cn1	inactive	
NC(=O)Nc1cc(-c2cccc(F)c2)sc1C(=O)NC1CCCNC1 (stereo unspecified)	8.2 µM (active)	
COC(=O)c1c(C)cc(OC(=O)c2c(C)cc(OC)cc2OC)cc1O[C@@H]1O[C@H](CO)[C@@H](O)[C@H](O)[C@H]1O	inactive	
COc1cc2c(cc1O)CC[C@H]1[C@@H]2CC[C@]2(C)[C@H](O)CC[C@@H]12	1.3 µM (active)	
O=C(NCc1ccc(F)cc1)C(=O)c1c[nH]c2ccccc12	inactive	
C(#Cc1nc2ncccc2nc1OCCN1CCCC1)c1ccccc1	6.51 µM (active)	
CC[C@]1(O)CC2CN(CCc3c([nH]c4ccccc34)[C@@](C(=O)OC)(c3cc4c(cc3OC)N(C=O)[C@H]3[C@@](O)(C(=O)OC)[C@H](OC(C)=O)[C@]5(CC)C=CCN6CC[C@]43[C@@H]65)C2)C1 (stereo partly specified)	2.27 µM (active)	
CC1(C)CCC[C@@]2(C)C1[C@H](OC(=O)/C=C/C=C/C(=O)O)C=C1COC(=O)[C@@]12O (stereo partly specified)	inactive	
COc1ccc(/C=C\C(=O)O)c(O[C@@H]2O[C@H](CO)[C@@H](O)[C@H](O)[C@H]2O)c1	inactive	
C[C@]12C[C@@H](O)[C@@H]3C[C@@]1(O[C@@H]1O[C@H](CO)[C@@H](O)[C@H](O)[C@H]1O)[C@]3(COC(=O)c1ccccc1)C(=O)O2	inactive	
